Assay results taken from PubChem BioAssay AID686978 (National Center for Advancing Translational Sciences (NCATS), 2013).
Among all 420,000 compounds or so, about 64,000 (15%) were called active. Another 27% or so got no clear call; they are omitted. A selection follows. Unmarked numbers belong to inactive results. Calls come from the whole dose curve; as a rule, active = well fitted inhibition curve with a large enough effect; inconclusive = small, poorly fitted or top-dose-only effect; inactive = flat fitted curve, though single readings scatter.

Assay: qHTS for Inhibitors of human tyrosyl-DNA phosphodiesterase 1 (TDP1): qHTS in cells in absence of CPT; note: nearly all actives have a fitted effect of over 55% in size
Settings: DT40 Tdp1-/- hTDP1 cells, no CPT, ATP luminescence, 48 h; activity change, negative = growth inhibition: at 46.2 µM (top of the series)
Method in brief: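 Chicken DT40 Tdp1-/- cells complemented with human TDP1, screened without camptothecin (DMSO vehicle only), 400 cells/well. Compounds pin-transferred, cells incubated at 37 °C for at least 48 hr. Growth read as ATP-dependent luminescence (CellTiter-Glo, 30 min at RT).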
% is set by controls: 0 for no effect and ±100 for the full control effect; potency is the fitted concentration of half-maximal effect.

Question: Which Potency does the source give for CCCCN(CC)C(=O)C1CCCN(S(=O)(=O)c2cccc3nsnc23)C1 (stereo not drawn) here?
Answer: 18.4 µM (active)

Question: With O=C(Cc1ccccc1)N1N=C(c2ccncc2)CC1(O)C(F)(F)F (stereo not drawn) as the compound, how does the “activity change, negative = growth inhibition” value read?
Answer: -21.2%

Question: With Cc1nccn1CCCNC(=O)CC1C(=O)NCCN1Cc1ccc(Cl)c(F)c1 (stereo not drawn) as the compound, how does the “activity change, negative = growth inhibition” value read?
Answer: -10.3%

Question: With Cc1nn(-c2ccccc2)c(=O)c2noc(C)c12 as the compound, how does the “activity change, negative = growth inhibition” value read?
Answer: -18.1%

Question: With Cc1cccc(C)c1-n1c(C)cc(/C=C2\C(=O)NN(c3ccccc3)C2=O)c1C as the compound, how does the “activity change, negative = growth inhibition” value read?
Answer: -29.2%

Question: With COc1cccc(/C=N/NC(=O)C(=O)N2CCCC2)c1 as the compound, how does the “activity change, negative = growth inhibition” value read?
Answer: -4.99%

Question: For Cc1ccc(NS(=O)(=O)c2c(C)[nH]c(C)c2C(=O)N2CCCCC2)c(C)c1, which “activity change, negative = growth inhibition” value is on record?
Answer: -17.5%

Question: For COc1ccc(C(C(=O)NCC2CCCO2)N(C(=O)Cn2nnc3ccccc32)c2ccc(NC(C)=O)cc2)cc1OC (stereo not drawn), which “activity change, negative = growth inhibition” value is on record?
Answer: -15.5%

Question: For NC(=O)CSc1c[nH]c2ccccc12, which “activity change, negative = growth inhibition” value is on record?
Answer: -5.76%

Question: For Cc1cccnc1C(NC(=O)C1CCN(Cc2ccc(Cl)c(Cl)c2)CC1)c1ccc(Cl)cc1 (stereo not drawn), which Potency is on record?
Answer: 4.61 µM (active)

Question: For CC1CCN(S(=O)(=O)c2ccc3[nH]c(=O)ccc3c2)CC1, which “activity change, negative = growth inhibition” value is on record?
Answer: -6.32%

Question: For Cc1cccc(CCNC(=O)c2ccc3c(c2)nc2n3CCC(C)C2)c1 (stereo not drawn), which Potency is on record?
Answer: 18.4 µM (active)

Question: Which “activity change, negative = growth inhibition” value does the source give for N#Cc1cc2[nH]c(=O)c(=O)[nH]c2cc1[N+](=O)[O-] here?
Answer: 9.21%

Question: For COc1ccc(CCOC(=O)CNC(=O)c2ccc(Cl)cc2Cl)cc1, which “activity change, negative = growth inhibition” value is on record?
Answer: 11.6%

Question: For Cc1ccc(Nc2nc(Cl)c(C=O)s2)cc1, which Potency is on record?
Answer: 23.1 µM (active)

Question: Which “activity change, negative = growth inhibition” value does the source give for NNC(=O)CNC(c1ccccc1)c1cc(Cl)ccc1NC(=O)c1ccccc1 (stereo not drawn) here?
Answer: -9.24%

Question: Which “activity change, negative = growth inhibition” value does the source give for Cc1ccc(C)c(NC(=O)CCC(=O)N/N=C2/CC(=O)CC(C)(C)C2)c1 here?
Answer: -11.3%

Question: For Cc1ccc(S(=O)(=O)/N=C(/NC(=S)Nc2c(C)n(C)n(-c3ccccc3)c2=O)c2ccccc2)cc1, which “activity change, negative = growth inhibition” value is on record?
Answer: 14.8%

Question: Which Potency does the source give for Cc1cc(C)c(OCCN2CC(C)OC(C)C2)c(Br)c1 (stereo not drawn) here?
Answer: 16.4 µM (active)

Question: With COc1ccccc1N1CCN(C(=O)c2c(-c3c(Cl)cccc3Cl)noc2C)CC1 as the compound, how does the Potency read?
Answer: 20.6 µM (active)

Question: With Cc1c(C(=O)CN2CCOCC2)[nH]c2ccccc12 as the compound, how does the “activity change, negative = growth inhibition” value read?
Answer: -6.49%

Question: For COc1ccc(C(C#N)=C2C=CC(=NO)c3ccccc32)cc1, which Potency is on record?
Answer: 0.82 µM (active)

Question: With Cc1ccc(S(=O)(=O)NC(C(=O)N2CCOCCOCCOCCOCC2)c2ccccc2)cc1 (stereo not drawn) as the compound, how does the “activity change, negative = growth inhibition” value read?
Answer: -13.9%

Question: With C=CCn1c(SCC(=O)NC23CC4CC(CC(C4)C2)C3)nc(O)cc1=O as the compound, how does the “activity change, negative = growth inhibition” value read?
Answer: 4.5%

Question: For CCC1([N+](=O)[O-])COC(c2ccc(C)cc2)OC1 (stereo not drawn), which “activity change, negative = growth inhibition” value is on record?
Answer: -3.79%

Question: For CC(C)(C)OC(=O)N1CCC(c2c(C(=O)N3CCN(c4cccc(Cl)c4)CC3)cnn2-c2cccc(Cl)c2)CC1, which Potency is on record?
Answer: 9.2 µM (active)

Question: With CCCCN(CCCC)CCNC(=O)CN1C(=O)COc2ccc(S(=O)(=O)N3CCOCC3)cc21 as the compound, how does the “activity change, negative = growth inhibition” value read?
Answer: -17.6%

Question: With CCCCN(C(=O)c1ccc(C)o1)c1c(N)n(CCCC)c(=O)[nH]c1=O as the compound, how does the “activity change, negative = growth inhibition” value read?
Answer: 13.2%

Question: With CCCCC[C@@H]1C=C(C(=O)OCC)[C@H](c2ccccc2)N1S(=O)(=O)c1ccc(C)cc1 as the compound, how does the Potency read?
Answer: 10.3 µM (active)

Question: For O=c1cnnc(Nc2ccccc2)[nH]1, which “activity change, negative = growth inhibition” value is on record?
Answer: 0.313%

Question: Which “activity change, negative = growth inhibition” value does the source give for COc1cc(Cl)c(S(=O)(=O)N2CCN(Cc3ccc4c(c3)OCO4)CC2)cc1Cl here?
Answer: -6.7%

Question: Which “activity change, negative = growth inhibition” value does the source give for O=C(CN(C(=O)c1csnn1)c1ccc(Br)cc1)NC1CCCC1 here?
Answer: -4.15%

Question: Which “activity change, negative = growth inhibition” value does the source give for Cc1nc(N)c(Br)c(C)c1Br here?
Answer: -49.5%

Question: With COc1cc(C(=S)NC2CCCCC2)ccc1O as the compound, how does the “activity change, negative = growth inhibition” value read?
Answer: -18.8%

Question: With CCC(C)C(=O)Nc1cc([N+](=O)[O-])ccc1Cl (stereo not drawn) as the compound, how does the “activity change, negative = growth inhibition” value read?
Answer: -17.5%

Question: For CC(=O)c1ccccc1NC(=O)C1CC(=O)N(c2ccc3c(c2)OCCO3)C1 (stereo not drawn), which “activity change, negative = growth inhibition” value is on record?
Answer: -13.3%

Question: Which Potency does the source give for O=C(NCC(=O)N1CCN(c2ncc(C(F)(F)F)cc2Cl)CC1)c1ccc(Br)o1 here?
Answer: 18.4 µM (active)

Question: For COc1cc(OC)cc(/C(N)=N/O)c1, which “activity change, negative = growth inhibition” value is on record?
Answer: 0.324%

Question: With COc1cc(NC(=O)c2cncc(-c3ccc(C#N)cc3)c2)cc(C(=O)Nc2cccc(C(F)(F)F)c2)c1 as the compound, how does the Potency read?
Answer: 10.3 µM (active)

Question: With CC1CC2=C(CC1/C=N/NC(N)=S)C(C)(C)CCC2 (stereo not drawn) as the compound, how does the Potency read?
Answer: 3.26 µM (active)

Question: Which “activity change, negative = growth inhibition” value does the source give for Cc1ccc(NC(=O)C(=O)NCC(c2cccnc2)N2CCOCC2)cc1 (stereo not drawn) here?
Answer: -17.6%

Question: Which “activity change, negative = growth inhibition” value does the source give for COc1ccc(CNC(=O)C2CCN(S(=O)(=O)N3CCOCC3)CC2)cc1 here?
Answer: -3.42%

Question: For COc1cc(NC(=O)c2[nH]cnc2C(N)=O)cc(C(=O)Nc2cccc(C(F)(F)F)c2)c1, which Potency is on record?
Answer: 18.4 µM (active)

Question: With CCN(CC(=O)Nc1ccc(OC)cc1)C(=O)CSCc1ccc(C)cc1 as the compound, how does the “activity change, negative = growth inhibition” value read?
Answer: -21.7%

Question: For Cc1nc(N)nc(SCc2ccc([N+](=O)[O-])cc2)c1N, which Potency is on record?
Answer: 25.9 µM (active)

Question: For O=C(Cc1ccccc1)NCC1OCCc2ccccc21 (stereo not drawn), which “activity change, negative = growth inhibition” value is on record?
Answer: -8.35%

Question: Which “activity change, negative = growth inhibition” value does the source give for O=C(O)c1ccc(S(=O)(=O)N2CCOCC2)o1 here?
Answer: -2.82%

Question: Which “activity change, negative = growth inhibition” value does the source give for N#Cc1ccsc1NC(=O)CN1CCCCC1 here?
Answer: -24.9%

Question: For CCOC(=O)N1CCN(C(=O)C2CC(c3ccc(F)cc3)=NO2)CC1 (stereo not drawn), which “activity change, negative = growth inhibition” value is on record?
Answer: -2.5%

Question: For CCCS(=O)(=O)N1CCCC(C(=O)NCc2ccco2)C1 (stereo not drawn), which “activity change, negative = growth inhibition” value is on record?
Answer: -13.9%

Question: Which “activity change, negative = growth inhibition” value does the source give for CCOC(=O)N1CCN(c2c(NCCN3CCN(c4ccccc4F)CC3)c(=O)c2=O)CC1 here?
Answer: -8.93%

Question: For O=S(=O)(c1ccccc1)N1CCC(c2ccccc2)CC1, which “activity change, negative = growth inhibition” value is on record?
Answer: -16.2%

Question: Which “activity change, negative = growth inhibition” value does the source give for CCOC(=O)CSc1nnc(CNC(=O)Cc2ccccc2)n1-c1ccccc1OC here?
Answer: -11.6%

Question: Which “activity change, negative = growth inhibition” value does the source give for CCC1CCCCN1CCNC(=O)c1[nH]c(C)c(C(C)=O)c1C (stereo not drawn) here?
Answer: 1.81%

Question: For O=C(O)CCCCOn1ccnc1, which “activity change, negative = growth inhibition” value is on record?
Answer: -5.4%

Question: With C=CCn1cc(-c2cccc(C(F)(F)F)c2)cc(C#N)c1=O as the compound, how does the “activity change, negative = growth inhibition” value read?
Answer: -9.09%

Question: Which “activity change, negative = growth inhibition” value does the source give for Cc1ccccc1-n1cc(CNC(=O)CC2C(=O)NCCN2C/C=C/c2ccccc2)cn1 (stereo not drawn) here?
Answer: 0.773%

Question: For COC(=O)c1ccc(NC(=O)CSc2nnc(CNc3ccc(OC)cc3)n2C)cc1, which “activity change, negative = growth inhibition” value is on record?
Answer: -4.03%
